Composite z-score and z-score data for four compounds are collected here from PubChem BioAssay.

In experiment [1] the test system is Wnt5a (protein binding on small-molecule microarray). Kind of experiment: Wnt5a binders on small-molecule microarray, primary screen, biophysical, 635/667 nm fluorescence (AID 1142).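 Further: fluorescence read at 667 nm with signal to noise per printed feature.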 The following applies: 635 nm fluorescence, higher = more signal.
The nature of experiment [2]: cell viability in Huh7 cells, primary screen, cytotoxicity control for HCV replication inhibitor project, CellTiter-Glo luminescence, basal, 48 h (AID 1143).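 Further: Huh7 hepatoma cells carrying a hepatitis C replication reporter with no stimulus; test concentration not given here.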 The following applies: Huh7 HCV replicon, higher = more signal, called active from +8 up or from −8 down. A general note: Cellular ATP, detected with luciferase, serves as a proxy for viable cell number.
A short description of experiment [3]: P. aeruginosa biofilm formation inhibitors, primary screen, PAO1 strain, BacTiter-Glo luminescence, LB-PBS (AID 1144). The following applies: 12 h, higher = more signal.
The nature of experiment [4]: CREB reporter modulators without forskolin, primary screen, cell-based, PC12, CRE-LacZ reporter, unstimulated (AID 1145). The following applies: no forskolin, luminescence, 4.5 h, higher = more signal, called active from +8 up or from −8 down.
A short description of experiment [5]: CREB reporter modulators under forskolin, primary screen, cell-based, PC12, CRE-LacZ reporter, forskolin-stimulated (AID 1146).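 Further: PC12 cells with 6xCRE LacZ reporter stimulated by forskolin 10 µM; beta-galactosidase reporter signal reflecting CREB driven transcription.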 The following applies: luminescence, 4.5 h, higher = more signal, called active from +8 up or from −8 down.
Experiment [6] deals with Streptavidin (Streptomyces avidinii) (UniProt P22629). Kind of experiment: streptavidin binders on small-molecule microarray, primary screen, artefact control for SMM compound annotation, biophysical, 635/667 nm fluorescence (AID 1147).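 Further: signal reflects streptavidin binding to arrayed compounds as a control protein.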 The following applies: streptavidin binding, higher = more signal.
A short description of experiment [7]: small-molecule binders of probe aInhba, primary screen, biochemical, small-molecule microarray, 635/667 nm fluorescence (AID 1148).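 Further: score merges 667nm spot fluorescence with signal-to-noise for antibody binding to printed compounds.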 The following applies: higher = more signal.
Experiment [8] addresses Torsin-1A (Homo sapiens) (UniProt O14656). Description: torsin A binders from cell lysate, primary screen, small-molecule microarray, wild-type, 635/667 nm (AID 1149). The following applies: COS7 hTOR1A-WT lysate, 635 nm fluorescence, higher = more signal.
Experiment [9] shares this target. Description: small-molecule binders of mutant TOR1A in lysate, primary screen, cell lysate, small-molecule microarray, COS7 lysate, 635/667 nm fluorescence (AID 1150).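 Further: score pools 667 nm emission and signal to noise measuring lysate protein binding.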 The following applies: COS7 hTOR1A mutant lysate, 635 nm fluorescence, higher = more signal.
Experiment [10] relates to Sonic hedgehog protein (Shh). Kind of experiment: small-molecule binders of Shh protein, primary screen, biochemical, small-molecule microarray, 635/667 nm fluorescence (AID 1151).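 Further: Shh protein binding to compounds spotted on small-molecule microarray slides; score combines spot fluorescence intensity with signal-to-noise across triplicate slides.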 The following applies: small-molecule microarray binding, 635 nm fluorescence; higher = more signal.
Experiment [11] is described as follows: E. coli DRC41 culture turbidity changes, primary screen, E. coli filamentation inducer project, strain DRC41, OD650, 48 h (AID 1152).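 Further: E. coli MC1000 strain DRC41 lacking acrAB efflux pump and sulA.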 The following applies: E. coli DRC41 (acrAB sulA), higher = more signal, called active from +8 up or from −8 down.
A short description of experiment [12]: small-molecule binders of probe aLefty1, primary screen, biochemical, small-molecule microarray, 635/667 nm fluorescence (AID 1153).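 Further: score merges spot fluorescence with signal-to-noise ratio from the scanned slide images.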 The following applies: higher = more signal.
The nature of experiment [13]: PSAC antagonists in infected red cells, primary screen, cell-based, P. falciparum Indochina, OD700, 1 h (AID 1154). The following applies: P. falciparum Indochina infected RBC osmotic lysis, higher = more signal, called active from +8 up or from −8 down.
Experiment [14] can be described thus: PSAC antagonists in infected red cells, primary screen, cell-based, P. falciparum Indochina, OD700, 2 h (AID 1155).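 Further: lysis reports solute entry through the parasite surface anion channel PSAC; channel blockers reduce lysis of infected cells.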 The following applies: P. falciparum Indochina infected erythrocytes, osmotic lysis OD700; higher = more signal, called active from +8 up or from −8 down.
Experiment [15] can be described thus: osmotic lysis modulators in infected erythrocytes, primary screen, PSAC antagonist project, cell-based, P. falciparum Indochina, OD700, 3 h (AID 1156). The following applies: higher = more signal, called active from +8 up or from −8 down.
Experiment [16] can be described thus: PSAC antagonists in infected red cells, primary screen, cell-based, P. falciparum Indochina, OD700, 18 h (AID 1157). The following applies: P. falciparum Indochina infected erythrocytes, osmotic lysis OD700, 18 h; higher = more signal, called active from +8 up or from −8 down.
The nature of experiment [17]: modulators of S6 phosphorylation in cells, primary screen, cell-based, A549, cytoblot, luminescence, serum-stimulated (AID 1158).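 Further: serum-stimulated A549 lung adenocarcinoma cells; signal is phosphorylated S6 detected by cytoblot immunostaining with HRP secondary.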 The following applies: A549 phospho-S6 cytoblot, 5 h, higher = more signal.
In experiment [18] the target is NADPH oxidase 2 (Homo sapiens) (UniProt P04839). Description: NOX2-dependent H2O2 signal modulators, primary screen, NOX inhibitor project, cell-based, HEK293-NOX2, PMA-stimulated, Amplex Red fluorescence (AID 1159). Further: test concentration not given here. The following applies: 45 min, higher = more signal, called active from +8 up or from −8 down.
For experiment [19], the target named is NADPH oxidase 4 (Homo sapiens) (UniProt Q9NPH5). Kind of experiment: NOX4-dependent H2O2 signal modulators, primary screen, NOX inhibitor project, cell-based, HEK293-NOX4, tetracycline-induced, Amplex Red fluorescence (AID 1160). The following applies: 45 min, higher = more signal, called active from +8 up or from −8 down.
The target in experiment [20] is NADPH oxidase 5 (Homo sapiens) (UniProt Q96PH1). Kind of experiment: NOX5-dependent H2O2 signal modulators, primary screen, NOX inhibitor project, cell-based, HEK293-NOX5, Amplex Red fluorescence (AID 1161). The following applies: HEK293-NOX5, ionomycin, 45 min, higher = more signal.

Activity calls are given as the source filed them. Unless noted, how the calls were made is not given here.

Sequence of NADPH oxidase 4 (Homo sapiens) (Q9NPH5 whole entry, looked up): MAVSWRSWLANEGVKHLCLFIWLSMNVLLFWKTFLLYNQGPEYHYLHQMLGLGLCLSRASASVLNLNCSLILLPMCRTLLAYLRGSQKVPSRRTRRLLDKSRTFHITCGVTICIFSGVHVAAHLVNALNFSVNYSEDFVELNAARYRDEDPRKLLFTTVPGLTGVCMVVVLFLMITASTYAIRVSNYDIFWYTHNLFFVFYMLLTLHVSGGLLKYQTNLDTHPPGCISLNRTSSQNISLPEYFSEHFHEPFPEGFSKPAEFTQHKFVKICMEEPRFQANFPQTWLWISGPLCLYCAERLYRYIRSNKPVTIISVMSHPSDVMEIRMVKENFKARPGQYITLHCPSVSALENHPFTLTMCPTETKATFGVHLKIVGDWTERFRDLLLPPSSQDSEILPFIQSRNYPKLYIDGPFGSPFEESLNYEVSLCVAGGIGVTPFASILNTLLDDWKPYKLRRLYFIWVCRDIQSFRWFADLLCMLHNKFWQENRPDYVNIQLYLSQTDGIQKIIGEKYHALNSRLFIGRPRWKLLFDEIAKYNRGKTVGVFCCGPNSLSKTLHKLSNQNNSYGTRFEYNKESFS
Sequence of NADPH oxidase 5 (Homo sapiens) (Q96PH1 whole entry, looked up): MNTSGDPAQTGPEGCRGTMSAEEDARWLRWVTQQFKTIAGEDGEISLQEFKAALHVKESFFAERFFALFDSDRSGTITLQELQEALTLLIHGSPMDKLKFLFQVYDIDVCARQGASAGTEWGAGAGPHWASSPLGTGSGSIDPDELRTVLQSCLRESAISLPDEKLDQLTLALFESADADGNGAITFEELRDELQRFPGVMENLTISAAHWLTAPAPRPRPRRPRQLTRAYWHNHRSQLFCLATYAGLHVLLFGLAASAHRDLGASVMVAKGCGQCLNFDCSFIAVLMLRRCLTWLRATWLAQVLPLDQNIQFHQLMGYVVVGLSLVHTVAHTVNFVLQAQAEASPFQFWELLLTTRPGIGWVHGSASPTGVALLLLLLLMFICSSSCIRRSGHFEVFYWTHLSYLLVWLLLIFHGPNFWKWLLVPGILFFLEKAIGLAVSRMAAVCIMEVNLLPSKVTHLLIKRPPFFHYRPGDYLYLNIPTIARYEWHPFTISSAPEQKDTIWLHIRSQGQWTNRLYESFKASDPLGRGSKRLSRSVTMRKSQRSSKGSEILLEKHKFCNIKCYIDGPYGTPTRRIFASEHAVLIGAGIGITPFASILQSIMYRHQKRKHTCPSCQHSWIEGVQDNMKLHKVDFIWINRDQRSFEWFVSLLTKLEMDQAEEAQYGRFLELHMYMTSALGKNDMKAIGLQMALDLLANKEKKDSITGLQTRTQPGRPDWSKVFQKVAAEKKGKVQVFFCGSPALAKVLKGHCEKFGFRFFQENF
Sequence of Torsin-1A (Homo sapiens) (O14656 whole entry, looked up): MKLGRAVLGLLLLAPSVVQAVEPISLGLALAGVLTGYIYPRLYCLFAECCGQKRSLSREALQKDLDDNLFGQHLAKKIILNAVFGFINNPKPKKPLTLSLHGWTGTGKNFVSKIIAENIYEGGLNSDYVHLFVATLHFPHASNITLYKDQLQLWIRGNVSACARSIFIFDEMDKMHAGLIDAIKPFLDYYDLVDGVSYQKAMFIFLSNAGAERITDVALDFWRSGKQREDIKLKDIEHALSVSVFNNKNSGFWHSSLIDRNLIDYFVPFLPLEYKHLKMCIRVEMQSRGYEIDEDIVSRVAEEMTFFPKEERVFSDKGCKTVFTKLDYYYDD
Sequence of NADPH oxidase 2 (Homo sapiens) (P04839 whole entry, looked up): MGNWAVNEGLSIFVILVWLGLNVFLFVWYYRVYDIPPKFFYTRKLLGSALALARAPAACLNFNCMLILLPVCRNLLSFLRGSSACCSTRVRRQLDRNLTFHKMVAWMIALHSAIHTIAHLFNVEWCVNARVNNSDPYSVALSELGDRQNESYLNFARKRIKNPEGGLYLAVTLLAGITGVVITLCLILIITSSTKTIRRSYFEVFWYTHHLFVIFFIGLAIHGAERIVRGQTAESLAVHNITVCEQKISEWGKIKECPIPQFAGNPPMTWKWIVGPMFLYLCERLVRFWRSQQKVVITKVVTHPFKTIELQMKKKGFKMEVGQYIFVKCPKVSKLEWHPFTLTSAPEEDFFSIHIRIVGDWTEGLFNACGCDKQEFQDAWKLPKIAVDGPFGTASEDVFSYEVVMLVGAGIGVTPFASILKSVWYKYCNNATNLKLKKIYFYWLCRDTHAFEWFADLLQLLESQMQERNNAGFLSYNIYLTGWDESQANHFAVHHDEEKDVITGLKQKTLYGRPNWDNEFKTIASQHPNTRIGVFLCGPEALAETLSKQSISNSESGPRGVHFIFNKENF
Sequence of Streptavidin (Streptomyces avidinii) (P22629 whole entry, looked up): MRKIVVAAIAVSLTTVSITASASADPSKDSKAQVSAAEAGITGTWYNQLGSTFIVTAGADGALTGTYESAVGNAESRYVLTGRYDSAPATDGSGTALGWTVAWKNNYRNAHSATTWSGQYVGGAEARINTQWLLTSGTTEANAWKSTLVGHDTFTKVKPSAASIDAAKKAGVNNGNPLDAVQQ

Consider `O=C(NCCN1CCOCC1)[C@@H]1c2ccccc2C(=O)N(Cc2ccccc2C(F)(F)F)[C@H]1c1ccc(CO)cc1`, for which the composite z-score is -0.316 in experiment [1]; -1.12 in [6]; -0.224 in experiment [7]; -0.691 in the experiment with Torsin-1A (Homo sapiens) [8]; 0.0912 with Torsin-1A (Homo sapiens) [9]; -0.112 in [10]. Moreover, the composite z-score in experiment [12] was -0.418. In addition, the z-score in [2] is -0.0154 (inactive); in [3], 0.151 (inactive); in experiment [4], 0.324 (inactive); in [5], -1.32 (inactive); in experiment [11], 0.736 (inactive); in experiment [13], 2.76 (inactive). In addition, the z-score in [14] is -0.191 (inactive); in experiment [15], 1.15 (inactive); in [16] it was 0.158 (inactive); in experiment [17] it was -0.328; in experiment [18] it was 0.523 (inactive); in [19] it was 0.484 (inactive). The same compound yielded a z-score in [20] of 0.772.
Turning to `CC(C)(C)OC(=O)CC[C@]1(C(=O)NCC(O)CO)N=C(c2ccc(OCCCO)cc2)O[C@H]1c1ccccc1N=[N+]=[N-]` (stereo not given in full), the composite z-score in experiment [1] came to 0.112; in experiment [6], 1.38; in experiment [7], 0.32; in the experiment with Torsin-1A (Homo sapiens) [8], 0.172; with Torsin-1A (Homo sapiens) [9], 0.565; in experiment [10], 0.0555. Also, the composite z-score in [12] amounted to 0.215. Besides, the z-score in experiment [2] was -1.01 (inactive); in [3] it was -0.00253 (inactive); in experiment [4] it was -0.0808 (inactive); in experiment [5], -1.48 (inactive); in experiment [11], 0.618 (inactive); in [13], 29.9 (active). In addition, the z-score is 27.1 (active) in experiment [14]; 1.38 (inactive) in experiment [15]; 6.1 (inactive) in [16]; -0.465 in [17]; -3.04 (inactive) in experiment [18]; 1.04 (inactive) in experiment [19]. In addition, the z-score in experiment [20] is -1.68.
Regarding `C=CCOC(=O)[C@@H]1[C@H]2C(=O)O[C@H](c3ccccc3)[C@H](c3ccccc3)N2[C@H](c2ccc(OCCOC(=O)[C@H]3C[C@H]4C(=O)NCC(=O)N4[C@H]3c3cccc(OCCO)c3)cc2)[C@@]12C(=O)Nc1ccc(I)cc12`, the composite z-score in experiment [1] was determined as 0.569; in experiment [6] it was 0.808; in experiment [7] it was 0.0228; in the experiment with Torsin-1A (Homo sapiens) [8], 0.724; in the experiment with Torsin-1A (Homo sapiens) [9], 0.702; in experiment [10], 1.88. The compound also gave a composite z-score in experiment [12] of 0.248. The z-score in [2] is -0.357 (inactive); in [3] it was -0.71 (inactive); in experiment [4], -0.264 (inactive); in experiment [5], -0.0891 (inactive); in experiment [11], -0.27 (inactive); in [13] it was 1.5 (inactive). The z-score in experiment [14] was 1.56 (inactive); in [15], 1.06 (inactive); in [16] it was 1.26 (inactive); in experiment [17], 0.117; in [18], 1.54 (inactive); in experiment [19], 0.436 (inactive). Further, the z-score in experiment [20] was 1.55.
Consider `C=C(CCCC)C(=O)CC[C@H](OC(=O)c1ccccc1-c1ccccc1C(=O)O)c1ccc(OCCO)cc1`, for which the composite z-score in experiment [1] was 0.475; in experiment [6] it was -0.092; in [7], 0.0614; in the experiment with Torsin-1A (Homo sapiens) [8], 0.374; with Torsin-1A (Homo sapiens) [9] it was 0.204; in [10], 1.91. Besides, in experiment [12], the composite z-score is -0.199. For the same compound, the z-score is -1.19 (inactive) in experiment [2]; -1.5 (inactive) in [3]; -0.35 (inactive) in experiment [4]; 2.12 (inactive) in experiment [5]; 0.418 (inactive) in experiment [11]; 12.3 (active) in experiment [13]. The z-score in experiment [14] was 1.38 (inactive); in [15] it was 1.49 (inactive); in [16], 0.847 (inactive); in [17], -0.265; in [18], 0.135 (inactive); in experiment [19], -0.406 (inactive). The z-score in experiment [20] was -1.59.
